The structures appear in SMILES notation. Records with an inconclusive call do not appear. The source made the active and inactive calls. The call rests on the fitted dose curve. Positions of bridges follow the written chain, without caps; N, C: chain ends. Non-standard residues stand in square brackets, D forms with d. Residues, ends and D or L forms follow the SMILES beside them. hArg = N=C(N)NCCCC[C@H](N)C(=O)O; Mpa = O=C(O)CCS

The nature of the test: qHTS assay for small molecule disruptors of the mitochondrial membrane potential - cell viability (AID 720634).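 Further: human HepG2 liver cancer cells; nearly all actives have a fitted effect of over 20% in size.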 To be noted: HepG2 viability, ATP luminescence (CellTiter-Glo), 1 h; series mostly up to 83.2 µM. The text has this: U.S. Tox21 Program National Center for Advancing Translational Sciences [NCATS] NIH Chemical Genomics Center [NCGC] U.S. Environmental Protection Agency [EPA] National Institutes of Environmental Health Sciences [NIEHS] National Toxicology Program [NTP] U.S. Food and Drug Administration [FDA] Tox21 Assay Overview: Mitochondrial membrane potential (MMP), one of the parameters for mitochondrial function, is generated by mitochondrial electron transport chain that creates an electrochemical gradient by a series of redox reactions. This gradient drives the synthesis of ATP, a crucial molecule for various cellular processes. Measuring MMP in living cells is commonly used to assess the effect of chemicals on mitochondrial function; decreases in MMP can be detected using lipophilic cationic fluorescent dyes. […] The dye accumulates in the mitochondria of healthy cells as aggregates, with red fluorescence. The mitochondrial potential decreases and the dye could not accumulate in the mitochondria and remains in the cytoplasm in monomers, with green fluorescence. In addition to the mitochondrial potential assay, these cells were also used to test the cytotoxicity by determining the cell viability in the culture based on the quantitation of ATP present. The cytotoxicity was measured in the same assay well of MMP assay.
Tox21 Assay Protocol Summary: 2,000 HepG2 cells in 5 uL/well were dispensed into black, clear-bottom 1536-well plates using a Multidrop Combi (Thermo Scientific) dispenser. The assay plates were incubated for an overnight at 37 C to allow cells to attach to the wells, followed by the transfer of 23 nL compound or DMSO vehicle by a pin tool (Kalypsys). The plates were incubated for 1 hr at 37 C and 5% CO2, followed by the addition of 5 uL of 2X m-MPI dye into each well using Flying Reagent Dispenser (Aurora Discovery) and then CellTiter-Glo reagent was added at 4 uL/well and incubated 30 min at room temperature. Then luminescence intensity was quantified on a ViewLux CCD-based plate reader.
Turning to `CC(C)(CO)C(O)C(=O)NCCCO` (stereo not given), the call was inactive.

Regarding `CC(C)COC(=O)c1ccccc1`, the call was inactive.

With `CCCCCCCCCOC(=O)CCCCC(=O)OCCCCCCC`, the call was inactive.

Turning to `CC1OCCC1=O` (stereo not given), the compound was classed as inactive.

Turning to `Cn1c(=O)c2[nH]c(Br)nc2n(C)c1=O`, the compound was called inactive.

Regarding `Cc1c(C(=O)c2c[nH]n(C)c2=O)ccc(S(C)(=O)=O)c1C1=NOCC1`, the result was inactive.

Take `CC(C)CCOC(=O)c1ccccc1`: the compound was classed as inactive.

For the compound `CN1CCOC(c2ccccc2)c2ccccc2C1` (stereo not given), the call was inactive.

On to `OCC1CCC(CO)CC1` (stereo not given), for which the compound was called inactive.

In the case of `CC(=O)OCC(=O)Nc1cc(C#N)cc(NC(=O)COC(C)=O)c1Cl`, the compound was classed as inactive.

For `C=CC(=O)OCC1CCCO1` (stereo not given), the compound was classed as inactive.

Turning to `NC(=O)[C@@H]1CSSCCC(=O)N[C@@H](CCCCN=C(N)N)C(=O)NCC(=O)N[C@@H](CC(=O)O)C(=O)N[C@@H](Cc2c[nH]c3ccccc23)C(=O)N2CCC[C@H]2C(=O)N1` ([Mpa][hArg]GDWPC-NH2; disulfide 1-7), the outcome was inactive.

With `Cn1nnc2c(C(N)=O)ncn2c1=O`, the compound was called inactive.

Regarding `CCO`, the result was inactive.

For `Cc1ccc(C(C)NC(=O)[C@@H](NC(=O)OC(C)C)C(C)C)cc1` (stereo not given in full), the compound was called inactive.

In the case of `CC(C)c1ccc(C=O)cc1`, the outcome was inactive.

As to `C/C=C(\C)C(C)=O`, the compound was classed as inactive.

On to `CCNC(=O)NCc1cccc(Cl)c1`, for which the outcome was inactive.

For the compound `OC1OCCOC1O` (stereo not given), the compound was classed as inactive.

As to `CCCCC1CCC(O)CC1` (stereo not given), the compound was called inactive.

For `COC(=O)CCCCC(=O)O`, the compound was classed as inactive.

Consider `CCCc1ccc(O)cc1`, for which the outcome was inactive.

Consider `OCCN1CCOCC1`, for which the outcome was inactive.

For the compound `CCCC(=O)OCCC(C)CCC=C(C)C` (stereo not given), the compound was classed as inactive.

For `CCC(C)C(=O)OCCc1ccccc1` (stereo not given), the outcome was inactive.

For `CCOc1cccc(N)c1`, the result was inactive.

For `C=CCN1C[C@H](C(=O)N(CCCN(C)C)C(=O)NCC)C[C@@H]2c3cccc4[nH]cc(c34)C[C@H]21`, the result was inactive.

Regarding `COc1c2occc2c(OC)c2c(=O)cc(C)oc12`, the call was inactive.

On to `CC(=O)c1cc(C)oc1C`, for which the result was inactive.

For the compound `ONc1ccccc1`, the result was inactive.

For the compound `COC(=O)c1cccc(Cl)c1`, the result was inactive.

For `C[Si]1(C)O[Si](C)(C)O[Si](C)(C)O[Si](C)(C)O[Si](C)(C)O1`, the outcome was inactive.

For the compound `C[C@]12CCC(=O)C=C1CC[C@H]1[C@@H]3CC[C@](O)(C(=O)CO)[C@@]3(C)C[C@H](O)[C@@]12F`, the compound was classed as inactive.

For the compound `COC(=O)/C=C\C(=O)O`, the outcome was inactive.

For the compound `CC(C)=CCC[C@@](C)(O)[C@H]1CC=C(C)CC1`, the result was inactive.

Consider `OC[C@@H](O)C(O)[C@@H](O)CO` (stereo not given in full), for which the result was inactive.

On to `CN1C[C@@H]2C[C@H]1CN2c1cc2c(cc1F)c(=O)c(C(=O)O)cn2C1CC1`, for which the result was inactive.

Consider `CC(Oc1cc(Cl)ccc1Cl)C(=O)O` (stereo not given), for which the compound was called inactive.

With `C=C(C)[C@@H]1CC=C(C)C(=O)C1`, the outcome was inactive.

In the case of `CCOCCOCC`, the result was inactive.

Values taken from PubChem BioAssay (Tox21).
